The antibiotic and cytotoxicity screens of Wong et al. (2023)
The campaign covered roughly 39,000 compounds. About 3,300 (8.5%) were called active. For the sample, actives were picked, then their nearest neighbours and some compounds at random.

test system: HepG2; assay: cytotoxicity call (relative viability < 0.9); details: 10 µM

Row | SMILES | cytotoxicity call
1 | Cc1ncc(NC(=O)c2cccc(C(F)(F)F)c2)cc1-c1cnc(OC2CCOCC2)c(N2CCOCC2)c1 | inactive
2 | Cc1ccc(S(=O)(=O)N(C)C[C@@H]2OCCCC[C@@H](C)Oc3ccc(NC(=O)Nc4ccc(F)cc4)cc3C(=O)N([C@@H](C)CO)C[C@@H]2C)cc1 | inactive
3 | COc1ccc(NC(=O)Nc2cccc3c2O[C@H](CN(C)C(=O)Nc2cccc4ccccc24)[C@H](C)CN([C@@H](C)CO)C3=O)cc1 | inactive
4 | C[C@@H]1CCCCO[C@@H](CN(C)S(=O)(=O)c2cn(C)cn2)[C@H](C)CN([C@@H](C)CO)C(=O)c2cc(NS(=O)(=O)c3cn(C)cn3)ccc2O1 | inactive
5 | CC(C)NC(=O)N(C)C[C@H]1Oc2ccc(NC(=O)Nc3ccc4c(c3)OCO4)cc2C(=O)N([C@H](C)CO)C[C@@H]1C | inactive
6 | C[C@@H]1CCCCO[C@H](CN(C)Cc2ccc(Cl)c(Cl)c2)[C@@H](C)CN([C@@H](C)CO)C(=O)c2cc(NS(C)(=O)=O)ccc2O1 | inactive
7 | O=C(C[C@H]1C[C@@H]2c3cc(NC(=O)NC4CCCC4)ccc3O[C@@H]2[C@@H](CO)O1)NCc1ccc(Oc2ccccc2)cc1 | inactive
8 | C[C@@H]1CN([C@@H](C)CO)C(=O)c2cccc(NS(=O)(=O)c3ccc(F)cc3)c2O[C@@H]1CN(C)S(=O)(=O)c1cccs1 | inactive
9 | C[C@H]1CN([C@@H](C)CO)C(=O)Cc2cc(NS(=O)(=O)c3cccs3)ccc2O[C@H]1CN(C)Cc1ccc(-c2ccccc2)cc1 | inactive
10 | C[C@@H]1CCCCO[C@H](CN(C)Cc2ccc(C(F)(F)F)cc2)[C@@H](C)CN([C@H](C)CO)C(=O)c2cc(NC(=O)C3CCCCC3)ccc2O1 | active
11 | C[C@H](CO)N1C[C@H](C)[C@H](CN(C)Cc2ccc(C(=O)Nc3ccccc3N)cc2)Oc2c(NC(=O)Nc3cccc4ccccc34)cccc2C1=O | active
12 | C[C@@H]1CN([C@H](C)CO)C(=O)c2cc(NC(=O)c3ccccc3)ccc2O[C@@H](C)CCCCO[C@@H]1CN(C)C(=O)Nc1cccc2ccccc12 | inactive
13 | COc1ccc(CN2C[C@@H](C)[C@H](OC)CN(C)C(=O)c3cc(NC(=O)c4nc5ccccc5s4)ccc3OC[C@H]2C)cc1 | inactive
14 | O=C1NC(=O)[C@@H](c2ccccc2)N1 | inactive
15 | C[C@H](CO)N1C[C@H](C)[C@@H](CN(C)S(=O)(=O)c2cccs2)Oc2c(NC(=O)CCCN(C)C)cccc2C1=O | inactive
16 | C[C@H](CO)N1C[C@H](C)[C@@H](CN(C)Cc2ccc(F)cc2)Oc2cc(C#CCN(C)C)ccc2S1(=O)=O | inactive
17 | Cc1ccc(S(=O)(=O)N(C)C[C@@H]2OCCCC[C@@H](C)Oc3ccc(NC(=O)Nc4ccccc4)cc3C(=O)N([C@H](C)CO)C[C@H]2C)cc1 | inactive
18 | C[C@@H]1CN([C@@H](C)CO)C(=O)c2cc(NC(=O)Cn3cnnn3)ccc2O[C@@H]1CN(C)Cc1ccc(C(=O)O)cc1 | inactive
19 | Cc1ccc(S(=O)(=O)Nc2ccc3c(c2)CC(=O)N([C@@H](C)CO)C[C@H](C)[C@@H](CN(C)S(=O)(=O)c2ccccc2)O3)cc1 | inactive
20 | C[C@H](CO)N1C[C@H](C)[C@H](CN(C)Cc2ccc(-c3ccccc3)cc2)Oc2ccc(NC(=O)Cc3ccccc3)cc2C1=O | active
21 | Cc1ccc(S(=O)(=O)N(C)C[C@@H]2Oc3ccc(NS(=O)(=O)c4ccc(F)cc4)cc3C(=O)N([C@@H](C)CO)C[C@H]2C)cc1 | inactive

Row | SMILES | cytotoxicity call
22 | COCC(=O)N(C)C[C@H]1Oc2cc(C#CC(C)(C)O)ccc2S(=O)(=O)N([C@H](C)CO)C[C@@H]1C | inactive
23 | CC(C)NC(=O)N(C)C[C@@H]1Oc2ccc(NS(=O)(=O)c3cn(C)cn3)cc2C(=O)N([C@@H](C)CO)C[C@H]1C | inactive
24 | COc1ccc(CN(C)C[C@H]2OCCCC[C@H](C)Oc3ccc(NC(=O)NC4CCCCC4)cc3C(=O)N([C@@H](C)CO)C[C@@H]2C)cc1 | inactive
25 | C[C@H]1CCCCO[C@H](CN(C)C(=O)NC2CCCCC2)[C@@H](C)CN([C@@H](C)CO)C(=O)c2cc(NC(=O)Nc3ccc(F)cc3)ccc2O1 | inactive
26 | C[C@H](CO)N1C[C@H](C)[C@@H](CN(C)Cc2ccc(-c3ccccc3)cc2)Oc2ccc(NC(=O)C3CCCCC3)cc2C1=O | inactive
27 | C[C@H]1CN([C@@H](C)CO)C(=O)c2cccc(NC(=O)Nc3ccc(C(F)(F)F)cc3)c2O[C@H]1CN(C)Cc1ccc2c(c1)OCO2 | inactive
28 | C[C@H](CO)N1C[C@H](C)[C@H](CN(C)Cc2ccc(C(F)(F)F)cc2)Oc2ccc(NC(=O)Nc3ccc(F)cc3)cc2CC1=O | active
29 | Cc1cc(-c2ccccc2)oc2cc3ccccc3c1-2 | inactive
30 | C[C@@H]1CN([C@@H](C)CO)C(=O)CCCn2nncc2CO[C@H]1CN(C)C(=O)Nc1ccc(C(C)(C)C)cc1 | inactive
31 | COc1ccc(NC(=O)N(C)C[C@H]2OCCCC[C@@H](C)Oc3ccc(NC(=O)Nc4ccc(C(F)(F)F)cc4)cc3C(=O)N([C@H](C)CO)C[C@H]2C)cc1 | active
32 | COc1ccc(CN(C)C[C@H]2Oc3ccc(NC(=O)Nc4ccc(C(F)(F)F)cc4)cc3C(=O)N([C@H](C)CO)C[C@@H]2C)cc1 | inactive
33 | C[C@@H]1CCCCO[C@@H](CN(C)Cc2ccc(Cl)c(Cl)c2)[C@@H](C)CN([C@@H](C)CO)C(=O)c2cc(NS(=O)(=O)c3ccccc3)ccc2O1 | inactive
34 | Cc1noc(C)c1S(=O)(=O)Nc1ccc2c(c1)C(=O)N([C@@H](C)CO)C[C@@H](C)[C@@H](CN(C)Cc1ccc(Oc3ccccc3)cc1)O2 | inactive
35 | Cc1cccc(C(=O)NN)c1 | inactive
36 | C[C@H]1CN([C@@H](C)CO)C(=O)c2cccc(NS(C)(=O)=O)c2O[C@@H]1CN(C)Cc1ccc(C(=O)O)cc1 | inactive
37 | c1cnc2c(SCc3nc4ccccc4s3)cccc2c1 | active
38 | C[C@@H]1CN([C@@H](C)CO)C(=O)c2cc(NC(=O)C3CCCCC3)ccc2O[C@@H]1CN(C)Cc1ccc(-c2ccccc2)cc1 | active
39 | CC(C)(c1cc(Br)c(O)c(Br)c1)c1cc(Br)c(O)c(Br)c1 | inactive
40 | COc1ccc(C=CC(=O)c2ccc(O)cc2O)cc1 | inactive
41 | C=CCNC(=O)[C@@H]1[C@H]2C(=O)O[C@H](c3ccccc3)[C@H](c3ccccc3)N2[C@H](c2ccccc2OCCO)[C@@]12C(=O)Nc1ccc(C#Cc3ccc(OC)cc3)cc12 | inactive
42 | C[C@@H]1CN([C@@H](C)CO)C(=O)c2cc(C#C[C@@H](C)O)cnc2O[C@H]1CN(C)Cc1cncnc1 | inactive

Row | SMILES | cytotoxicity call
43 | O=C(CN1CCOCC1)NCC[C@H]1CC[C@H](NS(=O)(=O)c2ccc(F)cc2)[C@H](CO)O1 | inactive
44 | O=C(c1ccc(S(=O)(=O)N2CCCCCC2)cc1)N(Cc1cccnc1)c1nc2c(F)cc(F)cc2s1 | inactive
45 | C[C@@H]1CCCCO[C@@H](CN(C)S(=O)(=O)c2ccccc2)[C@H](C)CN([C@H](C)CO)C(=O)c2cc(NS(=O)(=O)c3ccc(Cl)cc3)ccc2O1 | inactive
46 | CC(C)CC#Cc1ccc2c(c1)O[C@H](CN(C)C(=O)C1CCOCC1)[C@@H](C)CN([C@@H](C)CO)S2(=O)=O | inactive
47 | Cc1noc(C)c1S(=O)(=O)Nc1ccc2c(c1)C(=O)N([C@H](C)CO)C[C@H](C)[C@@H](CN(C)C(=O)Nc1ccccc1)O2 | inactive
48 | CC(C)(C)[S@](=O)N1Cc2cc(C(=O)N3CCCCC3)nc(-c3cccc(-c4ccccc4F)c3)c2[C@@H]1CCO | inactive
49 | C[C@H]1CN([C@@H](C)CO)S(=O)(=O)c2ccc(C#Cc3cccnc3)cc2O[C@H]1CN(C)CC1CCOCC1 | inactive
50 | C[C@H]1CN([C@@H](C)CO)C(=O)Cc2cc(NC(=O)CCCN(C)C)ccc2O[C@H]1CN(C)Cc1ccc(Oc2ccccc2)cc1 | inactive
51 | COc1ccc(S(=O)(=O)N(C)C[C@H]2OCCCC[C@H](C)Oc3ccc(NC(=O)NC4CCCCC4)cc3C(=O)N([C@@H](C)CO)C[C@H]2C)cc1 | inactive
52 | COc1ccc([Si](C)(C)[C@@H]2[C@@H](CCO)O[C@]3(C(=O)N(Cc4cccc(N5C(=O)c6ccccc6Oc6ccccc65)c4)c4ccccc43)[C@H]2C)cc1 | active
53 | COc1ccc(NC(=O)Nc2ccc3c(c2)C(=O)N([C@H](C)CO)C[C@@H](C)[C@@H](CN(C)CC2CCCCC2)OCCCC[C@H](C)O3)cc1 | active
54 | C[C@@H]1CN([C@H](C)CO)C(=O)c2cc(NS(=O)(=O)c3ccc(Cl)cc3)ccc2O[C@@H](C)CCCCO[C@@H]1CN(C)Cc1ccc(C(F)(F)F)cc1 | inactive
55 | COc1ccc(CN(C)C[C@H]2OCCCC[C@H](C)Oc3ccc(NC(=O)Nc4cccc5ccccc45)cc3C(=O)N([C@H](C)CO)C[C@@H]2C)cc1 | inactive
56 | C[C@H](CO)N1C[C@H](C)[C@H](CN(C)C(=O)Nc2cccc3ccccc23)Oc2ccc(NC(=O)Cc3cn(C)c4ccccc34)cc2C1=O | inactive
57 | CCCNC(=O)N1C[C@@H](O)COC[C@H]2O[C@H](CC(=O)N3CCN(C)CC3)CC[C@@H]21 | inactive
58 | Cc1ncc([N+](=O)[O-])n1CCO | inactive
59 | C[C@H]1CCCCO[C@@H](CN(C)C(=O)Nc2cccc3ccccc23)[C@@H](C)CN([C@@H](C)CO)C(=O)c2cc(NS(C)(=O)=O)ccc2O1 | inactive
60 | C[C@@H]1CN([C@H](C)CO)S(=O)(=O)c2ccc(C#Cc3cccnc3)cc2O[C@H]1CN(C)C(=O)CN(C)C | inactive
61 | C[C@@H]1CCCCO[C@@H](CN(C)Cc2ccc(Cl)c(Cl)c2)[C@@H](C)CN([C@@H](C)CO)C(=O)c2cc(NC(=O)NC3CCCCC3)ccc2O1 | active
62 | C[C@H]1CN([C@@H](C)CO)C(=O)c2ccccc2-c2ccccc2CO[C@H]1CN(C)C(=O)Nc1ccc(-c2ccccc2)cc1 | inactive
